Records with an inconclusive call do not appear. A call without a number means that no potency is given here. Activity calls are given as the source filed them. Calls come from the whole dose curve.

The source of these data is PubChem BioAssay (Tox21).
Potency is the fitted concentration of half-maximal effect.

This assay relates to estrogen-related receptor alpha (ERRalpha) with PGC-1alpha coactivator, human. The assay is described as follows: qHTS assay to identify small molecule antagonists of the estrogen related receptor signaling pathway with the pleiotropic PPARgamma coactivator (PGC) (AID 1224821). Note: nearly all actives have a fitted effect of over 50% in size. To be noted: ERR/PGC reporter cell line, luciferase, antagonist mode; series mostly up to 46.1 µM. Summed up:
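Luminescent read-out (One-Glo, 30 min at room temperature) following 18 h treatment of PGC/ERR cells at 37 C with compounds delivered in DMSO. Cells had settled 6 h at 37 C/5% CO2 before dosing.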
(In general: qHTS replaces the single test concentration by a dilution series.)
As for `O=C1C2C=CC=CC2=NC(=S)N1CCN1CCC(=C(c2ccc(F)cc2)c2ccc(F)cc2)CC1` (stereo not given), the Potency is 25.6 µM (active).
The value for `COc1cccc(OC)c1OCCNCC1COc2ccccc2O1` (stereo not given) was “inactive”; that for `CNC(=O)[C@H]1O[C@@H](n2cnc3c(NCc4cccc(I)c4)ncnc32)[C@H](O)C1O` (stereo not given in full) was “inactive”; that for `Cc1cccc(C)c1OCC(N)C(C)C` (stereo not given) was “inactive”.
To `N#Cc1cc([N+](=O)[O-])c2sc(C(N)=O)[n+]([O-])c2c1` belongs “inactive”; to `c1ccc(CN2CCC3(CCCc4ccccc43)CC2)cc1`, “inactive”.
In the case of `CN1CCc2cccc3c2C1Cc1ccc(O)c(O)c1-3` (stereo not given), the Potency was 26.6 µM (active).
The value for `CCCCCCCC/C=C\CCCCCCCC(=O)NCCc1ccc(O)c(O)c1` was “inactive”.
To `c1ccc(C(NCc2cccnc2)(c2ccccc2)c2ccccc2)cc1` belongs 24.6 µM (active); to `COc1ccc(CCN(C)CCc2ccc(OC)c(OC)c2)cc1OC`, “inactive”.
